Only some compounds are listed: those with a hit (about 14% of all), similar ones and a draw of the others.
HCV inhibitor = HCV inhibition. AID 651820. Potency, µM (titrated, usually from 41.8 µM), without a hit: at the highest dose activity change, negative = inhibition, actives largely listed as inhibitors. Huh7.5.1 HCVcc-Cre infection, luciferase reporter, 44 h. 340,000 compounds, 3.4% hits; note: potency is the fitted concentration of half-maximal effect
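Seed cells (1,000/well) for 4 h; treat with compound and infect with HCVcc-Cre, moi about 0.5. Incubate 44 h, then detect luciferase activity.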
Pf growth 48h = P. falciparum growth inhibition at 48 hours (one generation) | P. falciparum luciferase growth in erythrocytes, 48 h | Potency, µM (top dose mostly 28.7 µM), inactives show at the highest dose activity change, negative = inhibition, usual class: inhibitors | 310,000 compounds, 5.9% hits | AID 504832; note: potency is the fitted concentration of half-maximal effect
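First compound was added to culture medium, then infected red cells at 0.1% parasitemia and 2% hematocrit (final). After incubation at 37 C under 5% CO2, luciferase detection reagent was dispensed and light output recorded.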
Marburg entry inh = inhibitors of Marburg virus binding or cell entry. AID 540276. Potency, µM (titrated, usually from 37.8 µM), for the others: at the highest dose activity change, negative = inhibition, actives largely listed as inhibitors. Marburg virus pseudotyped entry inhibition, cell reporter. 300,000 compounds, 1.8% hits; calls by dose curve; tested in HEK293 cells; note: potency is the fitted concentration of half-maximal effect
Lassa entry inh = inhibitors of Lassa virus binding or cell entry. Lassa virus pseudotype entry inhibition, cell reporter. AID 540256. Potency, µM (top dose mostly 37.9 µM), inactives show at the top dose activity change, negative = inhibition, actives largely listed as inhibitors. 300,000 compounds, 1.2% hits; calls by dose curve; tested in HEK293 cells; note: potency is the fitted concentration of half-maximal effect; nearly all actives have a fitted effect of over 50% in size
HCMV antiviral = inhibitors of human cytomegalovirus. HFF cells, HCMV-luciferase reporter, 72 h; hits give low values. activity change, negative = inhibition, % at 57.5 µM. 410,000 compounds, 4.5% hits. AID 1259415; in the data active = activity change below about -60%; inconclusive = no clear call, values can overlap the other calls; inactive = above about -39%
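Inhibition of viral replication was scored as loss of reporter luminescence in HFFs infected with HCMV-luciferase (MOI 1 PFU/cell) for 72 h; compounds tested at 2 doses, normalized to buffer and Salinomycin controls.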
Pf growth 96h = inhibits malaria parasite growth, 96 h | P. falciparum luciferase reporter growth, 96 h | Potency, µM (highest dose often 28.7 µM), for inactives: at the top dose activity change, negative = inhibition, actives largely listed as inhibitors | 320,000 compounds, 6.9% hits | AID 504834; note: potency is the fitted concentration of half-maximal effect
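Two-generation exposure (96 h) targets delayed-death phenotype. Reporter parasites carrying integrated firefly luciferase, in red cells at 2% hematocrit and 0.05% parasitemia final, kept at 37 C, 5% CO2; luminescence loss indicates inhibition.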
An asterisk follows results filed as active; ? = inconclusive; nt = not tested or not shown; [ ] = another dose, or the depositor's remark. Unless noted, calls come from the whole dose curve; as a rule, active = well fitted inhibition curve with a large enough effect; inconclusive = small, poorly fitted or top-dose-only effect, or another doubt; inactive = no such curve, though single readings can be large or run the other way. % is set by controls: 0 for no effect and ±100 for the full control effect.

SMILES | HCV inhibitor | Pf growth 48h | Marburg entry inh | Lassa entry inh | HCMV antiviral | Pf growth 96h
CN(C)c1ccc(C(=O)/C=C/c2ccc(Br)cc2)cc1 | -6% | 0% | 14% | -2% | -11 | 8%
Cc1ccc(N2CCN(C3=NC(=O)/C(=C\c4cn[nH]c4-c4ccccc4)S3)CC2)cc1 | ? | 5.9µM* | ? | ? | ? | ?
Cc1cc(NC(=O)c2ccc(C)c(C)c2)no1 | 8% | 0% | nt | nt | 84 | ?
CCN=c1sc2ccccc2n1CC(O)COc1ccccc1 (stereo not drawn) | 13µM* | ? | -25% | -4% | ? | nt
Cc1cc(C)n(-c2c(F)c(F)c(CN3CCOCC3)c(F)c2F)n1 | 3% | 0% | 3% | 17% | 9 | 4%
Cc1ccc(C)n1C1C(=O)N(Cc2ccc(Cl)nc2)c2ccccc21 (stereo not drawn) | nt | nt | nt | nt | -3 | nt
CC(C)C[C@@]12C(=O)N(c3ccc(Br)cc3)C(=O)N1[C@H](c1ccc(Br)cc1)[C@@H]1C(=O)N(C(C)(C)C)C(=O)[C@@H]12 | -3% | -40% | nt | nt | -10 | ?
COc1cccc(C(=O)C2CCCN(Cc3cn(CC(N)=O)c4ccccc34)C2)c1 (stereo not drawn) | -19% | ? | ? | -13%[46.1 µM] | 25 | 5%
COc1cccc(/C=C2/CN(C)CC3=C2OC(N)=C(C#N)C3c2cccc(OC)c2)c1 (stereo not drawn) | ? | 13µM* | ? | -23% | 9 | ?
Cc1cc(N2CCC(C)CC2)nc(NCc2ccccc2)n1 | 6.3µM* | 10µM* | ? | 18µM* | -85* | 7.4µM*
Cn1c(=O)cc(SCC(=O)N2CCN(Cc3ccc4c(c3)OCO4)CC2)c2ccccc21 | ? | 2% | 11% | ? | 46 | ?
Cc1ccc(Cn2c(C(=O)O)c(CNC3CCCCC3)c3ccc(C)cc32)cc1 | nt | nt | nt | -1%[46.1 µM] | 32 | nt
COC(=O)c1ccc(C2SCC(=O)N2Cc2ccccc2)cc1 (stereo not drawn) | 7% | -21% | nt | nt | nt | 4%
CC(C)Nc1ccc(Nc2ccnc3cc4ccccc4cc23)cc1 | ? | 0.52µM* | 5.2µM* | 6.3µM* | -100* | 0.59µM*
O=C1C2C3C=CC(O3)C2C(=O)N1N=Cc1cccc2ccccc12 (stereo not drawn) | -5% | nt | ? | 23%[46.1 µM] | 13 | nt
O=C(Nc1nnc(-c2ccc(F)cc2)s1)C1CCN(S(=O)(=O)c2ccc(Cl)cc2)CC1 | -1% | 10% | 1% | 0% | 40 | 16%
CCN(Cc1cccs1)C(=O)CN1C(=O)NC2(CCCc3ccccc32)C1=O (stereo not drawn) | 20% | -30% | nt | nt | -1 | -21%
Cn1nc(C(C)(C)C)cc1C(=O)NCc1cc(F)cc2c1OCOC2 | ? | ? | nt | nt | -72* | ?
CCc1sc(Nc2cccc(C)c2)nc1-c1cc2cccc(OC)c2oc1=O | nt | nt | nt | -7%[46.1 µM] | -9 | nt
COc1cccc(Oc2cn[nH]c2-c2ccc(OC)cc2O)c1 | 11µM* | 8.3µM* | ? | ? | -7 | nt
Cc1ccc(C(C(=O)NC(C)(C)C)N(CCCN2CCOCC2)C(=O)c2ccc(-c3ccccc3)[nH]2)o1 (stereo not drawn) | 13% | 0% | -3%[46.1 µM] | 12% | -74* | 23%
Cc1ccc(CC2(C)C(=O)Nc3c(Cl)cccc32)cc1 (stereo not drawn) | nt | nt | nt | nt | -37 | nt
COC(=O)c1ccc(C(=O)Nc2ccc(F)cc2)cc1 | 7.1µM* | 67% | nt | nt | 21 | 146%
NC(=O)c1ccc(NC(=O)COC(=O)CCC2CCCC2)cc1 | nt | nt | nt | nt | 51 | nt
COc1ccc(Nc2nc3cc(Cl)c(Cl)cc3n3cnnc23)cc1Cl | nt | nt | -19%[46.1 µM] | 16%[46.1 µM] | -1 | nt
SMILES | HCV inhibitor | Pf growth 48h | Marburg entry inh | Lassa entry inh | HCMV antiviral | Pf growth 96h
O=C(OCc1cccc(Cl)c1)c1cc(S(=O)(=O)N2CCCCC2)ccc1N1CCOCC1 | 11µM* | ? | 11µM* | ? | -35 | 13µM*
Cc1c(Cl)cccc1NC(=S)NCCc1ccc(S(N)(=O)=O)cc1 | 9% | -13% | ? | -12%[46.1 µM] | -80* | 10µM*
COc1cc([C@H]2c3[nH]c4ccccc4c3C[C@H]3C(=O)N4[C@@H](c5cc(OC)c(OC)c(OC)c5)c5[nH]c6ccccc6c5C[C@H]4C(=O)N23)cc(OC)c1OC | -6% | 0.41µM* | ? | ? | nt | 0.47µM*
COc1cccc(S(=O)(=O)N(C)C[C@@H]2Oc3ncc(C#CCN(C)C)cc3C(=O)N([C@H](C)CO)C[C@H]2C)c1 | nt | nt | nt | nt | -2 | nt
COc1ccc(C(=O)NC(=S)Nc2ccc(CN3CCOCC3)cc2)cc1Br | -5% | ? | nt | nt | -64* | ?
COc1ccc(-c2onc(C)c2-c2ccc(C(=O)OC(C)C)o2)c(O)c1 | 6.3µM* | 1.3µM* | ? | ? | -8 | -9%
C/C(=N/NS(=O)(=O)c1ccc(CC(C)C)cc1)c1ccncc1 | ? | 5% | nt | nt | -66* | -29%
COc1ccc(NC(=O)C(C)(C)Oc2ccc(Cl)cc2)cn1 | -21% | 26% | 23% | 0% | -35 | 7%
COc1cccc(C(=O)NC(=S)N2CCN(c3ccc(C(F)(F)F)cc3[N+](=O)[O-])CC2)c1 | ? | -17% | 7% | -15% | -62* | ?
COc1ccc(Cl)cc1NC(=O)CSc1c2c(nc3ccccc13)CCC2 | nt | nt | -4%[46.1 µM] | 4%[46.1 µM] | -70* | nt
COc1cc(/C=C(/C#N)c2nc3ccccc3[nH]2)ccc1OCc1ccc(C(=O)O)o1 | -1% | ? | ? | 13% | -18 | ?
CCCN1C[C@H](CSC)C[C@@H]2c3cccc4[nH]cc(c34)C[C@H]21 | -22% | ? | ? | ? | ? | 10µM*
CC1(C)C(=O)N(CCN2CCC(C(=O)c3ccc(F)cc3)CC2)c2ccccc21 | ? | 15µM* | ? | ? | ? | ?
C/C(=N\Nc1nc(C)cc(-c2ccccc2)n1)c1ccc(C)o1 | ? | 13µM* | -17%[46.1 µM] | ? | -63* | 1µM*
CCN(CC)CCn1c(=N)n(CC(O)COc2ccccc2)c2ccccc21 (stereo not drawn) | ? | 3.3µM* | 4.5µM* | 6% | 0 | 2.3µM*
N#Cc1ccccc1S(=O)(=O)N1CCN(CC(O)CN2CCOCC2)CC1 (stereo not drawn) | -5% | -9% | nt | nt | 0 | -30%
Cc1ccc(N(C)S(=O)(=O)c2cccc(C(=O)N3CCN(Cc4ccccc4)CC3)c2)cc1 | ? | nt | nt | nt | 0 | nt
O=C(c1ccc2c(c1)N(Cc1c(F)cccc1Cl)C(=O)c1ccccc1S2)N1CCCC1 | nt | nt | ? | ? | -33 | nt
COc1cccc([C@@H]2Oc3ccc(Br)cc3C[C@@H]2OC(=O)Nc2cc(OC)c(OC)c(OC)c2)c1 | nt | nt | -5%[14.2 µM] | nt | nt | nt
CN(C[C@@H](Cc1cccc2ccccc12)N(C[C@H](Cc1ccccc1)N(CCc1ccccc1)N=O)N=O)N=O | -13% | 0% | nt | nt | -4 | 0%
Cc1cccc(C)c1OCc1nnc(SCC(=O)O)n1-c1c(C)cccc1C | nt | nt | nt | nt | -7 | nt
